# The whole screen tested about 76,000 compounds, of which about 1,900 (2.5%) were called active. Where a call stands in place of a potency, no number is given. Roughly 5% stayed inconclusive and do not appear here. The sample holds actives, similar compounds and a random draw of the others, so the mix is not that of the screen. The call rests on the fitted dose curve; in most records, active means well fitted inhibition curve with a large enough effect; inconclusive means small, poorly fitted or top-dose-only effect; inactive means flat fitted curve, though single readings scatter.
# Biological target: Luciferin 4-monooxygenase (Photinus pyralis) (UniProt P08659)
# Test: Firefly luciferase inhibition profiling of diverse chemical library using quantitative high-throughput screening; further: nearly all actives have a fitted effect of over 65% in size
# Conditions: purified P. pyralis luciferase, luminescence, biochemical; series mostly up to 115 µM
# Procedure, shortened: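 Inhibitors were tested against purified firefly luciferase in a biochemical, low-substrate format (both substrates at 10uM) and luminescence measured with a CCD imager.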
# Potency means the concentration at half of the fitted maximal effect.
# Sequence of Luciferin 4-monooxygenase (Photinus pyralis) (P08659 whole entry, looked up): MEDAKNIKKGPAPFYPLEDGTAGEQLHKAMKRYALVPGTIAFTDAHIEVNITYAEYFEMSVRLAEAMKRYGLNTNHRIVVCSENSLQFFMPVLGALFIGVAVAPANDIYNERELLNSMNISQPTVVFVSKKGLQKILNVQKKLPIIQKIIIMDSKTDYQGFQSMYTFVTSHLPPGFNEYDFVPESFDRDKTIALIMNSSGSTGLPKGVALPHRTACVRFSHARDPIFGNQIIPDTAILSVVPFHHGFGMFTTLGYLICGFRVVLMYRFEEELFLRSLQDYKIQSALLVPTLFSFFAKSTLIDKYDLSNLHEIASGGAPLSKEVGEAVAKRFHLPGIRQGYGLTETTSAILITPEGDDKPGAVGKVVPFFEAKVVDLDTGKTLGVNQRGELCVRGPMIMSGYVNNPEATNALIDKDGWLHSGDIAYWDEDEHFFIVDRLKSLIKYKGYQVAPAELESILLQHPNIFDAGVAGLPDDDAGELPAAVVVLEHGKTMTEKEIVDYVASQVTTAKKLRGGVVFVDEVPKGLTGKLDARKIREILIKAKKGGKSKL
row,SMILES,Potency
1,CCN1c2cc(C(=O)Nc3ccc(OC)c(F)c3)ccc2C(=O)N2CCCCC21 (centres undefined),inactive
2,COc1ccccc1OCc1cc(C(=O)NCc2n[nH]c3c2CCC3)n[nH]1,inactive
3,O=C(NC1CCN(c2cc(-c3ccc(F)cc3)[nH]n2)C1)c1ccc2c(c1)OCO2 (centres undefined),inactive
4,Cc1ccc2cc(CN3CCN(CC(N)=O)CC3)c(-c3cccs3)nc2c1,12.6 µM (active)
5,COc1ccc2[nH]c(C(=O)N[C@@H]3CN(S(C)(=O)=O)C[C@H]3CN(C)C)cc2c1,inactive
6,CN(C)c1cccc(Nc2cc3c(cn2)NCCN(Cc2ccccc2)C3)c1,inactive
7,O=C(c1ccccc1)N1CCCC(c2noc(COc3ccccc3)n2)C1 (centres undefined),inactive
8,O=C(NCc1ccccc1C(F)(F)F)c1cc2n(n1)CC(c1ccc3c(c1)OCO3)OC2 (centres undefined),inactive
9,CCN1C(=O)CCN(C(=O)CCc2ccc(OC)cc2)CC12CCOCC2,inactive
10,Cc1nn(-c2ccc(C(C)C)cc2)c(C)c1[C@@H]1C=C[C@@H](NC(=O)Nc2ccccc2)C1,3.55 µM (active)
11,O=C(Nc1cccc(Br)c1)C1CC(=O)N(c2n[nH]c3cccc(F)c23)C1 (centres undefined),inactive
12,Cc1nn(-c2ccc(C(C)C)cc2)c(C)c1[C@@H]1C=C[C@@H](NC(=O)CC2(CC(=O)O)CCCC2)C1,35.5 µM (active)
13,CC(=O)Nc1cccc(-c2nnc3n2CCCC3)c1,inactive
14,COc1ccc(C2Cn3cnc(C(=O)N4CCC(C(=O)Nc5cc(C)cc(C)c5)CC4)c3CO2)cc1 (centres undefined),inactive
15,CCN1c2cc(C(=O)NC3CCN(Cc4ccccc4)CC3)ccc2C(=O)N2CCCCC21 (centres undefined),inactive
16,Cc1c(Cl)cccc1NC(=O)N1C[C@@H](F)C[C@H]1C(=O)N1CCc2ccccc2C1,inactive
17,C=CCN(C)C(=O)[C@@H](C)C1CC[C@@]2(C)Cc3sc(Nc4c(Cl)cccc4Cl)nc3[C@@H](C)[C@@H]2[C@H]1O (some centres undefined),inactive
18,Cc1ccc(C(=O)N2CCN(C(=O)c3nnn4c3COC(c3ccccc3)C4)CC2)cc1 (centres undefined),inactive
19,CCOC(=O)C1CCN(C(=O)c2cccc3c2CCN3C(=O)Nc2ccccc2)CC1,5.62 µM (active)
20,CCCc1noc(-c2cn(C3CCN(C(=O)c4ccc(C)s4)CC3)nn2)n1,inactive
21,CN(CCCNC1CCC2(CCNCC2)CC1)c1ccccc1,inactive
22,CC(C)CC(=O)N1CCC(c2noc(-c3cnccn3)n2)C1 (centres undefined),inactive
23,COc1cccc(CC(=O)NCCc2noc(-c3cccnc3)n2)c1,inactive
24,COc1cccc(CC(=O)N2CCCn3nc(C)c(-c4ccccc4OCc4ccccc4)c32)c1,inactive
25,CCCNc1cc(N2CCC(CCC(=O)Nc3ccc(C)cc3)CC2)ncn1,28.2 µM (active)
26,CCn1ncc(N2CCC(NC(=O)C(C)c3ccccc3)CC2)cc1=O (centres undefined),inactive
27,COc1ccc(-c2ccc3ncc(Nc4ccc(C(F)(F)F)cc4)n3n2)cn1,inactive
28,COc1ccc(CN2CCC3(COc4ccccc4C(=O)N3)C2)cc1 (centres undefined),inactive
29,O=C(Nc1cccc(F)c1)c1cc2n(n1)CC(c1ccc(Cl)cc1)OC2 (centres undefined),inactive

# Reference: PubChem BioAssay AID1347043 (National Center for Advancing Translational Sciences (NCATS), 2019)
